Measured values published in PubChem BioAssay (NCI).
Where “and” joins values, the source holds several entries; their conditions need not be identical. Identical values can stand only once. About 83,000 compounds went through this panel and 20% of them were active in at least one assay; those are over-represented in the sample as a whole.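 Plates (96-well) were seeded with cells, treated with compound at one concentration, and incubated for 48 hours before percent growth was determined.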 Calls of active or inactive are those of the source. Rule for the calls: active = growth percent below 10; inactive = the rest.

Assays:
Assay in all cases: NCI-60 one-dose screen, 48 h (100 = growth as untreated, 0 = no growth, -100 = all killed)
Conditions in all cases: 10 µM unless noted
SK-MEL-2 melanoma = system: SK-MEL-2 melanoma
EKVX NSCLC = system: EKVX NSCLC
SN12C renal = system: SN12C renal
UO-31 renal = system: UO-31 renal
TK-10 renal = system: TK-10 renal
ACHN renal = system: ACHN renal
CAKI-1 renal = system: CAKI-1 renal
A498 renal = system: A498 renal
CCRF-CEM leukemia = system: CCRF-CEM leukemia
MOLT-4 leukemia = system: MOLT-4 leukemia
RPMI-8226 leukemia = system: RPMI-8226 leukemia
OVCAR-8 ovarian = system: OVCAR-8 ovarian
OVCAR-5 ovarian = system: OVCAR-5 ovarian
OVCAR-4 ovarian = system: OVCAR-4 ovarian
SK-OV-3 ovarian = system: SK-OV-3 ovarian
IGROV1 ovarian = system: IGROV1 ovarian
OVCAR-3 ovarian = system: OVCAR-3 ovarian
NCI/ADR-RES ovarian = system: NCI/ADR-RES ovarian
SR leukemia = system: SR leukemia
HS 578T breast = system: HS 578T breast

Row | SMILES | growth (SK-MEL-2 melanoma) | growth (EKVX NSCLC) | growth (SN12C renal) | growth (UO-31 renal) | growth (TK-10 renal) | growth (ACHN renal) | growth (CAKI-1 renal) | growth (A498 renal) | growth (CCRF-CEM leukemia) | growth (MOLT-4 leukemia) | growth (RPMI-8226 leukemia) | growth (OVCAR-8 ovarian) | growth (OVCAR-5 ovarian) | growth (OVCAR-4 ovarian) | growth (SK-OV-3 ovarian) | growth (IGROV1 ovarian) | growth (OVCAR-3 ovarian) | growth (NCI/ADR-RES ovarian) | growth (SR leukemia) | growth (HS 578T breast)
1 | Cc1nnc(NC/C=C/c2ccccc2)s1 | 122% (inactive) | 101% (inactive) | 105% (inactive) and 108% (inactive) | 87.1% (inactive) and 91.2% (inactive) | 96.4% (inactive) and 111% (inactive) | 103% (inactive) and 112% (inactive) | 112% (inactive) | 96.1% (inactive) | 113% (inactive) | 92.8% (inactive) and 111% (inactive) | 102% (inactive) and 118% (inactive) | 102% (inactive) | 112% (inactive) | 102% (inactive) and 111% (inactive) | 98.4% (inactive) and 118% (inactive) | 112% (inactive) and 114% (inactive) | 99.7% (inactive) | 103% (inactive) and 102% (inactive) | – | –
2 | CC(O)(CC(=O)CC(=O)c1ccccc1)c1ccccc1 (stereo not drawn) | 126% (inactive) and 110% (inactive) | 103% (inactive) | 99.3% (inactive) and 85.3% (inactive) | 96.8% (inactive) and 94.2% (inactive) | 98.5% (inactive) and 111% (inactive) | 94.9% (inactive) and 106% (inactive) | 110% (inactive) | 79.9% (inactive) | – | 87.3% (inactive) and 113% (inactive) | 106% (inactive) and 88.9% (inactive) | 106% (inactive) and 102% (inactive) | 102% (inactive) and 103% (inactive) | 69.9% (inactive) and 118% (inactive) | 115% (inactive) and 114% (inactive) | 91.9% (inactive) and 103% (inactive) | 97.6% (inactive) and 99% (inactive) | 83.1% (inactive) and 72.9% (inactive) | 110% (inactive) and 103% (inactive) | 102% (inactive)
3 | CCOc1ccc2c(S(=O)(=O)O)cccc2c1[N+](=O)[O-] | 117% (inactive) and 109% (inactive) | 99.2% (inactive) and 88.5% (inactive) | 106% (inactive) and 103% (inactive) | 71.5% (inactive) and 79.1% (inactive) | 104% (inactive) and 126% (inactive) | 103% (inactive) and 105% (inactive) | 87% (inactive) and 96.1% (inactive) | 95% (inactive) and 116% (inactive) | – | 86.8% (inactive) and 96.4% (inactive) | 98.1% (inactive) and 95.9% (inactive) | 104% (inactive) and 97.6% (inactive) | 102% (inactive) and 112% (inactive) | 123% (inactive) and 109% (inactive) | 102% (inactive) and 106% (inactive) | 96.3% (inactive) and 114% (inactive) | 107% (inactive) and 112% (inactive) | 103% (inactive) and 106% (inactive) | 100% (inactive) and 94.2% (inactive) | 102% (inactive) and 94.5% (inactive)
4 | N#CC(C#N)=C/C=C/c1cccc([N+](=O)[O-])c1 | 20.6% (inactive) and -14.1% (active) | 45.5% (inactive) and 2.6% (active) | -21.7% (active) and -30.1% (active) | -16.6% (active) and -82.4% (active) | 7.02% (active) and -19.4% (active) | -22.1% (active) and -59.7% (active) | 10.6% (inactive) and -24.8% (active) | 94.4% (inactive) and 2.43% (active) | 2.18% (active) and 1.1% (active) | -1.02% (active) and 3.93% (active) | -16.2% (active) and -9.65% (active) | -22.1% (active) and -35.4% (active) | 23.1% (inactive) and -10.2% (active) | 31.9% (inactive) and 21.2% (inactive) | – | 24% (inactive) and -7.91% (active) | -9.85% (active) and -42.4% (active) | 5.66% (active) and -10.2% (active) | – | -9.4% (active) and -4.55% (active)
5 | CCCCCCCCCCCCCCCc1cc(O)ccc1N | 105% (inactive) and 106% (inactive) | 86.6% (inactive) and 85.6% (inactive) | 51.2% (inactive) and 62.2% (inactive) | -59.8% (active) and 20.5% (inactive) | 123% (inactive) and 98.3% (inactive) | 90% (inactive) and 76.8% (inactive) | 68.2% (inactive) and 1.52% (active) | 133% (inactive) and 122% (inactive) | – | -1.13% (active) and -2.69% (active) | 39.9% (inactive) and 10.3% (inactive) | 87.8% (inactive) and 87.1% (inactive) | 92.7% (inactive) and 124% (inactive) | 65.2% (inactive) and -19.7% (active) | 89.2% (inactive) and 69% (inactive) | 16.5% (inactive) and 45.2% (inactive) | 66.8% (inactive) and 50.9% (inactive) | 72.1% (inactive) and 49.7% (inactive) | 74.7% (inactive) and 37.7% (inactive) | 107% (inactive) and 95.2% (inactive)
6 | Cc1cc(N=Nc2ccc(C)c(N=Nc3cc(C)c(N)cc3N)c2)c(N)cc1N | 107% (inactive) | 67.1% (inactive) and 72.3% (inactive) | 95.6% (inactive) and 85.7% (inactive) | 63.9% (inactive) and 51.5% (inactive) | 93.7% (inactive) and 92.3% (inactive) | 84.4% (inactive) and 81.8% (inactive) | – | 93.8% (inactive) and 85.9% (inactive) | 84.5% (inactive) and 61.3% (inactive) | 64.4% (inactive) and 61.8% (inactive) | 43.6% (inactive) and 88.2% (inactive) | 98.9% (inactive) and 102% (inactive) | 92.5% (inactive) and 86.8% (inactive) | 86.6% (inactive) and 75.5% (inactive) | 91% (inactive) and 95.2% (inactive) | 36.8% (inactive) and 53.5% (inactive) | 89.3% (inactive) and 63.1% (inactive) | 92.4% (inactive) and 84% (inactive) | 97.9% (inactive) and 35.1% (inactive) | 89.4% (inactive) and 88.8% (inactive)
7 | Cn1c(=O)n(-c2ccc(C(C)(C)C#N)cc2)c2c3cc(-c4cnc5ccccc5c4)ccc3ncc21 | -42.4% (active) | 7.47% (active) and 2.62% (active) | 15.6% (inactive) and 17.1% (inactive) | -14.7% (active) and -16.6% (active) | -27.5% (active) and -27.4% (active) | 5.22% (active) and 9.17% (active) | – | -46.3% (active) and -44.5% (active) | 10.1% (inactive) | -5.74% (active) and -20.5% (active) | 8.42% (active) | 1.15% (active) and -10.2% (active) | 10.4% (inactive) and 19.4% (inactive) | -5.93% (active) and 0.981% (active) | – | -12.3% (active) and -27.9% (active) | 13.7% (inactive) and -10.6% (active) | 1.89% (active) and -0.868% (active) | 2.04% (active) and -5.13% (active) | –
8 | Cc1cc(O)c(C(C)C)cc1S(=O)(=O)O (tested in a mixture with another compound) | 99.6% (inactive) and 54% (inactive) and 112% (inactive) | 93.2% (inactive) and 29.5% (inactive) | 92.4% (inactive) and 22.6% (inactive) and 102% (inactive) | 90.7% (inactive) and -18.5% (active) and 77.4% (inactive) | 87.8% (inactive) and 33.8% (inactive) and 132% (inactive) | 91.8% (inactive) and 10.8% (inactive) and 92.4% (inactive) | – | 103% (inactive) and -18.3% (active) and 112% (inactive) | 94.5% (inactive) and 16.4% (inactive) | 118% (inactive) and 9.88% (active) and 107% (inactive) | 88.4% (inactive) and -13.4% (active) and 99.5% (inactive) | 97.7% (inactive) and 13.6% (inactive) and 97.5% (inactive) | 80.8% (inactive) and 28.3% (inactive) and 101% (inactive) | 89.5% (inactive) and 100% (inactive) | 105% (inactive) and 5.41% (active) and 118% (inactive) | 102% (inactive) and -2.34% (active) and 93.9% (inactive) | 109% (inactive) and -20.4% (active) and 107% (inactive) | 95.3% (inactive) and 2.8% (active) and 111% (inactive) | 109% (inactive) and -17.3% (active) and 92.1% (inactive) | 95.3% (inactive) and -15.9% (active) and 103% (inactive)
